Measured values reported in PubChem BioAssay (NCATS).
Results filed as inconclusive are left out. The source made the active and inactive calls. Unless noted, calls follow the shape of the dose curve; as a rule, active = well fitted curve in the direction sought with a large enough effect; inconclusive = small, poorly fitted or top-dose-only effect, or another doubt; inactive = no such curve, though single readings can be large; an effect the other way counts as inactive or inconclusive.

Key:
[1] = Cell Viability - LYMP2-020 (AID 986);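 also: series mostly up to about 92 µM; plate controls were DMSO only for no effect and tetraoctylammonium bromide at 92 µM for full effect; nearly all actives have a fitted effect of over 55% in size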
Summary of the method: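 Cells at 2500 per well receive a 24 hr compound exposure at 37 C. Viability is measured as ATP-dependent luciferase luminescence, with AC50 modeled from qHTS concentration-response curves.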

[2] = Cell Viability - LYMP2-022 (AID 987);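 also: 0% = DMSO alone and full effect = tetraoctylammonium bromide at 92 µM; nearly all actives have a fitted effect of over 55% in size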
Summary of the method: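 In this qHTS cytotoxicity screen, compound titrations were incubated 24 hr at 37 C with human lymphoblastoid cells in complete medium. Luciferase-based ATP luminescence provided the viability signal.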

[3] = Cell Viability - LYMP2-024 (AID 988);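 also: plate controls were DMSO only for no effect and 92 µM tetraoctylammonium bromide for full effect; nearly all actives have a fitted effect of over 60% in size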
Summary of the method: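 Cells at 2500 per well received compound for 24 hr after a 5 hr settling period. Viability was scored by CellTiter-Glo luminescence, with AC50 from Hill fits.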

[4] = Cell Viability - LYMP2-026 (AID 989); also: % is scaled to controls: 0 for no effect and ±100 for the full control effect; nearly all actives have a fitted effect of over 50% in size
Summary of the method: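 Acute toxicity screen in complete culture medium, with 24 hr compound exposure at 37 C. Viability read as cellular ATP via luciferase reaction, with tetraoctylammonium bromide (6.4pM to 92 uM) as positive control.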

[5] = Cell Viability - LYMP1-002 - Assay at 24 hr (AID 993); also: % is scaled to controls: 0 for no effect and ±100 for the full control effect
Summary of the method: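 Viability was judged from intracellular ATP using a luciferase read-out, following a 24-hour compound incubation at 37 C of lymphoblastoid cells seeded at 2500 per well. Concentration-response data were fitted to the Hill equation for AC50.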

[6] = Cell Viability - LYMP1-002 - Assay at 40 hr (AID 994);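 also: 0% = DMSO only and full inhibition = 92 µM tetraoctylammonium bromide; nearly all actives have a fitted effect of over 60% in size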
Summary of the method: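 Concentration-dependent ATP loss after 40 hr treatment at 37 C defined toxicity; AC50 values were obtained by fitting the standard Hill equation.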

[7] = target: ATP-dependent 6-phosphofructokinase (Trypanosoma brucei brucei) (UniProt O15648); test: qHTS Assay to Find Inhibitors of T. brucei phosphofructokinase: hit validation (AID 492961);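 also: luminescence reports ADP formed as PFK phosphorylates fructose-6-phosphate with ATP; series mostly up to about 51 µM; % is scaled to controls: 0 for no effect and ±100 for the full control effect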
Summary of the method: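 ADP-Glo luminescence read-out of ADP formed by 1.25 nM PFK from 0.1 mM ATP and 0.5 mM F6P (TEA pH 8.0, 45 min, RT). Compounds titrated; activity normalized to no-enzyme and full-enzyme controls.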

[8] = target: Ubiquitin carboxyl-terminal hydrolase 1 (Homo sapiens) (UniProt O94782); test: Inhibitors of USP1/UAF1: Pilot qHTS (AID 504865);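 also: rhodamine fluorescence freed from ubiquitin-rhodamine substrate followed over time; top concentration of the series differs between compounds; % is scaled to controls: 0 for no effect and ±100 for the full control effect; nearly all actives have a fitted effect of over 35% in size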
Summary of the method: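 1nM USP1/UAF1 + cpd, 15 min RT; start w/ Ub-Rho 150nM final; kinetic FL 480/540 nm, 6 reads q60 s. Buffer 50mM HEPES pH 7.8, 0.5mM EDTA, 1mM TCEP, 0.01% Tween-20, 0.1 mg/ml BSA.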

[9] = target: Estrogen receptor (Homo sapiens) (UniProt P03372); test: qHTS assay for small molecule antagonists of estrogen receptor alpha signaling (AID 588513; active = well fitted curve in the direction sought with a large enough effect in the signal ratio, with a control signal flat, not every such curve was filed as active; the % refers to the signal ratio; also: % is scaled to controls: 0 for no effect and ±100 for the full control effect)
Summary of the method: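 Beta-lactamase reporter, antagonist mode, HEK 293 GripTite cells; 0.5nM E2 stimulus, 18 h, 37 C; CCF4 dye 2 h RT; fluorescence. IC50 and efficacy from Hill fits, normalized to E2 and DMSO.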

[10] = target: Estrogen receptor (Homo sapiens) (UniProt P03372); test: qHTS assay for small molecule agonists of estrogen receptor alpha signaling (AID 588514; calls by dose curve;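 also: 0% = vehicle only and 100% = reference agonist; nearly all actives have a fitted effect of over 70% in size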)
Summary of the method: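 Fluorescence from CCF4 cleavage reports ER-alpha-driven beta-lactamase expression in HEK 293 cells treated 18 hrs at 37 C. Data normalized to 17-beta-estradiol (20 nM) and DMSO, fitted to Hill equation.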

[11] = target: Bile acid receptor (Homo sapiens) (UniProt Q96RI1); test: qHTS assay for small molecule antagonists of farnesoid X receptor signaling (AID 588526; calls by dose curve; also: % is scaled to controls: 0 for no effect and ±100 for the full control effect)
Summary of the method: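 Beta-lactamase reporter antagonist mode: HEK293T FXR-UAS-bla cells, titrated compound, CDCA stimulation, 16 h 37 C, CCF4 dye 2 h RT. Data normalized to CDCA 50 uM and DMSO; Hill-fit IC50.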

[12] = target: Glucocorticoid receptor (Homo sapiens) (UniProt P04150); test: qHTS assay for small molecule antagonists of glucocorticoid receptor signaling (AID 588533; active = well fitted inhibition curve with a large enough effect in the signal ratio, with a control signal flat, not every such curve was filed as active; the % refers to the signal ratio)
Summary of the method: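 Antagonist-mode qHTS: compound titrations added to GRE-bla HeLa cells, then dexamethasone 2 nM final; 18 h, 37 C. CCF4 FRET fluorescence normalized to dexamethasone and DMSO; IC50 from Hill fit.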

[13] = target: Peroxisome proliferator-activated receptor gamma (Homo sapiens) (UniProt P37231); test: qHTS assay for small molecule agonists of peroxisome proliferator-activated receptor gamma signaling (AID 588536; active = well fitted curve in the direction sought with a large enough effect in the signal ratio, with a control signal flat, not every such curve was filed as active; the % refers to the signal ratio;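 also: 0% = DMSO basal wells and 100% = rosiglitazone at 2 µM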)
Summary of the method: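 Compound treatment: 16 h, 37 C, HEK293 GeneBLAzer cells. Detection: CCF4, 2 h RT. Values: Hill-fit EC50, efficacy as % of 2 uM rosiglitazone.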

[14] = qHTS assay for small molecule agonists of retinoid X receptor alpha signaling (AID 588544; calls by dose curve); conditions: HEK293T RXRa-UAS-bla, beta-lactamase reporter, 18 h; 530 nm emission
[15] = target: Retinoic acid receptor RXR-alpha (Homo sapiens) (UniProt P19793); test: as above
[16] = target: Thyroid hormone receptor beta (Homo sapiens) (UniProt P10828); test: qHTS assay for small molecule agonists of thyroid hormone receptor beta signaling (AID 588545; calls by dose curve;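 also: 0% = DMSO only and 100% = 10 nM T3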)
Summary of the method: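 Beta-lactamase reporter activity under TR response element control is measured in HEK 293 cells after 18 hrs compound exposure. Signal is ratiometric CCF4 fluorescence, 460/530 nm.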

[17] = target: Thyroid hormone receptor beta (Homo sapiens) (UniProt P10828); test: qHTS assay for small molecule antagonists of thyroid hormone receptor beta signaling (AID 588547; active = well fitted inhibition curve with a large enough effect in the signal ratio, with a control signal flat, not every such curve was filed as active; the % refers to the signal ratio); conditions: TR-UAS-bla HEK293, beta-lactamase ratio, antagonist mode, 18 h
Summary of the method: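 Inhibition of T3-driven (0.4nM final) beta-lactamase reporter activity was measured over 0.59 nM to 92 uM compound after 18 h at 37 C. The cells were GripTite HEK293 TR-UAS-bla in charcoal/dextran-stripped serum, with CCF4 ratio read-out and IC50 from Hill fits.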

[18] = target: Voltage-gated inwardly rectifying potassium channel KCNH2 (Homo sapiens) (UniProt Q12809); test: qHTS Assay for Small Molecule Inhibitors of the Human hERG Channel Activity (AID 588834);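 also: top concentration of the series differs between compounds; % is scaled to controls: 0 for no effect and ±100 for the full control effect; lower thallium flux fluorescence means stronger hERG block; nearly all actives have a fitted effect of over 50% in size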
Summary of the method: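 Thallium-flux (FluxOR) read-out on FDSS: fluorescence read 10 s before and 2 min after stimulation buffer. hERG-BacMam-transduced U2OS cells, compound exposure about 10 min. AC50 by standard Hill equation.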

[19] = target: Luciferin 4-monooxygenase (Photinus pyralis) (UniProt P08659); test: Biochemical firefly luciferase enzyme assay for NPC (AID 624030);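 also: purified P. pyralis luciferase at 10 nM with luciferin and ATP substrate; series mostly up to about 59 µM; 0% = DMSO and -100% = full luciferase inhibition by PTC124 control; nearly all actives have a fitted effect of over 70% in size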
Summary of the method: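 Direct inhibition of firefly luciferase enzyme (10 nM final, 50 mM Tris Acetate) assessed by luminescence within 5 minutes. Percent activity scaled between DMSO and PTC124 positive control, with concentration-effect curves classified by fit quality and response.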

[20] = S16 Schwann cell viability assay (CellTiter-Glo assay) (AID 624031);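 also: native untransfected S16 rat Schwann cells; cellular ATP luminescence as a viability measure; series mostly up to about 58 µM; plate controls were DMSO-treated cells for no effect and cell-free wells for full effect; nearly all actives have a fitted effect of over 70% in size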
Summary of the method: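 Rat S16 Schwann cells without reporter constructs received compound or DMSO for 24 h at 37 °C under 5% CO2. Cellular ATP was then quantified by CellTiter-Glo luminescence, with vehicle wells defined as 0% activity and cell-free wells as reference.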

Sequence of Estrogen receptor (Homo sapiens) (P03372 whole entry, looked up): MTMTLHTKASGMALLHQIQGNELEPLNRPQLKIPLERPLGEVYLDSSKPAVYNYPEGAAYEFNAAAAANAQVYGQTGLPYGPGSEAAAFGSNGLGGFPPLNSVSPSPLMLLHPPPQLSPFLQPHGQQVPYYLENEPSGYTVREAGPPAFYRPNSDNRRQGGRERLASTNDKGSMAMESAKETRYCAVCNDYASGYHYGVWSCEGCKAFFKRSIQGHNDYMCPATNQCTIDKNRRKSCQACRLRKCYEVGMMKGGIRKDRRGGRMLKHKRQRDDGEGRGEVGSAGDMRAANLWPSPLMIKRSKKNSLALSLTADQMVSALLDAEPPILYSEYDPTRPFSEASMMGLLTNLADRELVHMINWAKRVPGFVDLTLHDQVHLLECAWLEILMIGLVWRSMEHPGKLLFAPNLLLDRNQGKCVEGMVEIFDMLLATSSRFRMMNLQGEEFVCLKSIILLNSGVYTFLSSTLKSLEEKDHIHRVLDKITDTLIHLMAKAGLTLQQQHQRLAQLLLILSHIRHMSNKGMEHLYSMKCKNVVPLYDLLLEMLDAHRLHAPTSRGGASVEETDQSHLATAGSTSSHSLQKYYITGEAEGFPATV
Sequence of Thyroid hormone receptor beta (Homo sapiens) (P10828 whole entry, looked up): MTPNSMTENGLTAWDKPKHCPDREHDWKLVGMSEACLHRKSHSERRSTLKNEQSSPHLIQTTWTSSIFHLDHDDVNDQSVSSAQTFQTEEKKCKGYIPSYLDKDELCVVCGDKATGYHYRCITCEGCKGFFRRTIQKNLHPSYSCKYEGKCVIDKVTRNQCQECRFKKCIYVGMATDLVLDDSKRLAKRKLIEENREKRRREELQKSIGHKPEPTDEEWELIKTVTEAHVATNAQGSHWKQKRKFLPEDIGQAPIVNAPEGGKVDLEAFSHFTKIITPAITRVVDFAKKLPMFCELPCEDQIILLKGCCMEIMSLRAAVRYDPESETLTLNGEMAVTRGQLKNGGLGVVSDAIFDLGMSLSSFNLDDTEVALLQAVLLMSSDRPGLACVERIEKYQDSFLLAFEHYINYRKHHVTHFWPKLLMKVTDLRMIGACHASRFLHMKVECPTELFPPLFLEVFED
Sequence of ATP-dependent 6-phosphofructokinase (Trypanosoma brucei brucei) (O15648 whole entry, looked up): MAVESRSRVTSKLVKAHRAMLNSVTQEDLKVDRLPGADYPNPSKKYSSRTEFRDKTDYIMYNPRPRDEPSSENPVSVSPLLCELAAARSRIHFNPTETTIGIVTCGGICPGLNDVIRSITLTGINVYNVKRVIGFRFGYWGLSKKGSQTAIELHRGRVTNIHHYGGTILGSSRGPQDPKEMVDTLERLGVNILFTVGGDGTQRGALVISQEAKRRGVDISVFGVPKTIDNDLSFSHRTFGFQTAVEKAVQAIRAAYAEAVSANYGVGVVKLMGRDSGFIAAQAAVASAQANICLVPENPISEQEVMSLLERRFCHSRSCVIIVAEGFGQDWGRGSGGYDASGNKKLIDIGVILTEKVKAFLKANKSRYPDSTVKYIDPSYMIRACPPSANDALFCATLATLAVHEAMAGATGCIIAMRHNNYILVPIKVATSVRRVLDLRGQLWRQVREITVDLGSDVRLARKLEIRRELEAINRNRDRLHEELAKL
Sequence of Retinoic acid receptor RXR-alpha (Homo sapiens) (P19793 whole entry, looked up): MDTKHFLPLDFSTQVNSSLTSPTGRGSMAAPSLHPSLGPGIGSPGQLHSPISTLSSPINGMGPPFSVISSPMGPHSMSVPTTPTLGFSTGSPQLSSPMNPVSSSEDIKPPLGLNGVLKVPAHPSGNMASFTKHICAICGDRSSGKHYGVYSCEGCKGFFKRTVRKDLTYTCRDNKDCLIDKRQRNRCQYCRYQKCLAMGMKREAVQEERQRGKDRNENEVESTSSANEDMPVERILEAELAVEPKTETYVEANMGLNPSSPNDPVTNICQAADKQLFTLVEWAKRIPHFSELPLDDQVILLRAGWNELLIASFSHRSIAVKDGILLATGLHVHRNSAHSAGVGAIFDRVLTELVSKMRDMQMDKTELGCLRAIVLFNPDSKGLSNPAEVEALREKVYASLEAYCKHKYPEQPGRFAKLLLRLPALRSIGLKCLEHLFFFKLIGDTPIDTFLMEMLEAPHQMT
Sequence of Bile acid receptor (Homo sapiens) (Q96RI1 whole entry, looked up): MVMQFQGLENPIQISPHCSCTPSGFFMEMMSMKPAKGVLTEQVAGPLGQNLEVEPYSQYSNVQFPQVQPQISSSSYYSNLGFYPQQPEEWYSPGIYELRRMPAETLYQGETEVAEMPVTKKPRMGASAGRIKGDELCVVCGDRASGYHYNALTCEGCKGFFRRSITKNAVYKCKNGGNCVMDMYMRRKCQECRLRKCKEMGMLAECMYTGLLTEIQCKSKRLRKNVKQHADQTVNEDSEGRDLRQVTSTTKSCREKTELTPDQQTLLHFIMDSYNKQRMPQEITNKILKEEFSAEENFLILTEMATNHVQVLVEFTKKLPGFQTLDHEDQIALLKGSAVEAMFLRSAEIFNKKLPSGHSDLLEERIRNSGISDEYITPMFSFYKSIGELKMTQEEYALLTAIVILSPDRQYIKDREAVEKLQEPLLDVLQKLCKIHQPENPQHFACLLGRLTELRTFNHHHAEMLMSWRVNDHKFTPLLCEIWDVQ
Sequence of Luciferin 4-monooxygenase (Photinus pyralis) (P08659 whole entry, looked up): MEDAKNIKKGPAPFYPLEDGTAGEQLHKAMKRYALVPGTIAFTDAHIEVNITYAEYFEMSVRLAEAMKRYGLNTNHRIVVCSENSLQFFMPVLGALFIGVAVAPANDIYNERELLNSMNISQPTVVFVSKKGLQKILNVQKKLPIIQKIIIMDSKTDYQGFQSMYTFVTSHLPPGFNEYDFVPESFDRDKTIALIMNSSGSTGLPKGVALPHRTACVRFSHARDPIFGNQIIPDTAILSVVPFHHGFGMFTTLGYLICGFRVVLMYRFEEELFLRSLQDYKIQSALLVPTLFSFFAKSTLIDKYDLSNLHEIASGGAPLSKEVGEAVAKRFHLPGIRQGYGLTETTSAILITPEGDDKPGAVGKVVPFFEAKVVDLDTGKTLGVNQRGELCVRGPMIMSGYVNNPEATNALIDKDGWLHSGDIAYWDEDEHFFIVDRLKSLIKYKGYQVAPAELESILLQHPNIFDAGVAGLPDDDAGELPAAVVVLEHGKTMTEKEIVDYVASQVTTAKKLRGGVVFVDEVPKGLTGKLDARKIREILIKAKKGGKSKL
Sequence of Voltage-gated inwardly rectifying potassium channel KCNH2 (Homo sapiens) (Q12809 whole entry, looked up): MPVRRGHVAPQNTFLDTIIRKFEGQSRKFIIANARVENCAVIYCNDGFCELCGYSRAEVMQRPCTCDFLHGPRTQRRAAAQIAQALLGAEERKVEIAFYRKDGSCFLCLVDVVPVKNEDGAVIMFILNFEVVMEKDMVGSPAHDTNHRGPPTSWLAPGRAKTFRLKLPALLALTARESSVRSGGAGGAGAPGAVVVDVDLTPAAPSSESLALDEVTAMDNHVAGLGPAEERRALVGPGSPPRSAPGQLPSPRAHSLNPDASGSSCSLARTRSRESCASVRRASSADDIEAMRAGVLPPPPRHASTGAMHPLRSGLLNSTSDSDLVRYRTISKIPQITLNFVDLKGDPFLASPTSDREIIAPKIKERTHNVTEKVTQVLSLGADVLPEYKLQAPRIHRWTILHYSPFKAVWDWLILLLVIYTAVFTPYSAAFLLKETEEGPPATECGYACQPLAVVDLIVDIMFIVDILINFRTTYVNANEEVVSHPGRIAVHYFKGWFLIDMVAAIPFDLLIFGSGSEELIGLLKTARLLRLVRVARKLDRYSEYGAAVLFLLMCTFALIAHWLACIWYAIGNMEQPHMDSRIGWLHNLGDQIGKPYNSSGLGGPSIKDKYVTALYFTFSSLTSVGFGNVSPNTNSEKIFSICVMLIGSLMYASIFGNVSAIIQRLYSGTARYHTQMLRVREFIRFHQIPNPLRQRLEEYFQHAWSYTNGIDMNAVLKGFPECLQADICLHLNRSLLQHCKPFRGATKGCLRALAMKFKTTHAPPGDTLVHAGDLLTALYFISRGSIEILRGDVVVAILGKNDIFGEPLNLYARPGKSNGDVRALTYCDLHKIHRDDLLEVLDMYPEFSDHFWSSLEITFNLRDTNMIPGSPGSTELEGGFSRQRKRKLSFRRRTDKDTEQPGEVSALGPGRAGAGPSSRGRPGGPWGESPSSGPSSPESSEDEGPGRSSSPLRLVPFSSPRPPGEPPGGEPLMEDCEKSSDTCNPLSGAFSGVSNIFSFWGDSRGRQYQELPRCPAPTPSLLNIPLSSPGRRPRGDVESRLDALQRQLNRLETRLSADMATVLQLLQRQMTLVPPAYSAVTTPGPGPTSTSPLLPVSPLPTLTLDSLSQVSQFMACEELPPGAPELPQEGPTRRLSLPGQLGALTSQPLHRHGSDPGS
Sequence of Peroxisome proliferator-activated receptor gamma (Homo sapiens) (P37231 whole entry, looked up): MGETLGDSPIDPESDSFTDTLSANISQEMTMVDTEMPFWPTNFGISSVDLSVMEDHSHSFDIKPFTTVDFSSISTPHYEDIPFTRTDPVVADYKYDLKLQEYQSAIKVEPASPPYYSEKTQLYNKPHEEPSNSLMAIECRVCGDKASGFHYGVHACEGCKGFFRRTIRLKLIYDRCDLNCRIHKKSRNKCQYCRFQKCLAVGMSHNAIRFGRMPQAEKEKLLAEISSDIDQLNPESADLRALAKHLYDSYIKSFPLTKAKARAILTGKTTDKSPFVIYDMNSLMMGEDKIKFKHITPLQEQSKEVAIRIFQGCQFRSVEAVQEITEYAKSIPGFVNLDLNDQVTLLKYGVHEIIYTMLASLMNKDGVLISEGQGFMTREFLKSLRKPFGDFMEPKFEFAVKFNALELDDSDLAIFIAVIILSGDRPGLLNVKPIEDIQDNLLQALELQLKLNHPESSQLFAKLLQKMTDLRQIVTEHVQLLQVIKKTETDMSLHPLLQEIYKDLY

C[C@@H]1[C@H](O)[C@@H](C)/C=C/C=C/C=C/C=C/C=C/C=C/C=C/[C@H](O[C@@H]2O[C@H](C)[C@@H](O)[C@H](N)[C@@H]2O)C[C@@H]2O[C@](O)(C[C@@H](O)C[C@@H](O)[C@H](O)CC[C@@H](O)C[C@@H](O)CC(=O)O[C@H]1C)C[C@H](O)[C@H]2C(=O)O
inactive: outcome [1] | outcome [2] | outcome [3] | outcome [4] | outcome [5] | outcome [6] | outcome [7] | Potency [8] | outcome [9] | outcome [10] | Potency [11] | Potency [12] | outcome [13] | outcome [15] | outcome [16] | activity change % (negative = inhibition) [17] 2.02% | Potency [18] | Potency [19] | outcome [20]
19.3%: max response [14]
